Assay outcomes (PubChem)
HT1080 IDH1KD tx = kills HT-1080 cells with IDH1 knockdown; HT-1080 IDH1 knockdown viability, ATP luminescence, 48 h; Potency, µM (titrated, usually from 46.1 µM), most hits filed as cytotoxic; 360,000 tested, 2% active
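Viability of IDH1-knockdown HT-1080 fibrosarcoma cells was assessed by CellTiter-Glo after 48 h at 37 °C with titrated compound; concentration-effect curves were classified by fit quality and response size.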
MCF10A rereplic = inducers of DNA re-replication in MCF 10A breast cells; Potency, µM (top dose mostly 46.1 µM), hits mostly activators; MCF 10A DNA re-replication, Hoechst nuclear intensity, 48 h; 350,000 tested, 2.9% active; further: nearly all actives have a fitted effect of over 50% in size
KB-V1 MDR tox = kills drug-selected multidrug resistant KB-V1 cells. KB-V1 MDR cells viability, CellTiter-Glo, 72 h. Potency, µM (doses to about 46.1 µM), most hits filed as cytotoxic. 400,000 tested, 3.4% active. AID 1347076; further: nearly all actives have a fitted effect of over 60% in size
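KB-V1 cells (P-gp-expressing MDR subline of KB-3-1) in phenol-red-free DMEM with 10% FBS were exposed to library compounds over a concentration series for 72 h at 37 degrees C. Viability read by CellTiter-Glo luminescence; concentration-effect curves fitted after normalization.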
KB-3-1 tox = kills parental KB-3-1 adenocarcinoma cells; KB-3-1 viability, CellTiter-Glo ATP luminescence, 72 h; Potency, µM (titrated, usually from 46.1 µM), usual class: cytotoxic; 400,000 tested, 1.4% active; further: nearly all actives have a fitted effect of over 60% in size
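Multi-concentration cytotoxicity screen in KB-3-1 cells grown in DMEM lacking phenol red with 10% FBS. After 72 h at 37 °C with compound, ATP-dependent luminescence was recorded.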
HT1080-NT tox = kills 2HG-producing HT-1080-NT fibrosarcoma cells; Potency, µM (titrated, usually from 46.1 µM), usual class: cytotoxic; AID 686970; HT-1080-NT fibrosarcoma viability, CellTiter-Glo ATP luminescence, 48 h; 360,000 tested, 1.6% active;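 further: NT is the 2HG producing partner of a matched IDH1 knockdown line; nearly all actives have a fitted effect of over 55% in size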
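HT-1080-NT fibrosarcoma cells (2HG-overproducing), 750 cells/well in RPMI with 5% FBS, dosed after 2 h and incubated 48 h at 37C. CellTiter-Glo luminescence normalized to DMSO and no-cell wells; concentration-response curves fitted and classed.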
SW480 rerep = DNA re-replication induction in SW480 cells; SW480 DNA re-replication, Hoechst DNA content imaging, 48 h; Potency, µM (titrated, usually from 46.1 µM), most hits filed as activators; 340,000 tested, 1.8% active; further: nearly all actives have a fitted effect of over 55% in size
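Treated cells incubate 48 hr (37 C, 5% CO2), are stained 40 min with Hoechst, and nuclear fluorescence is enumerated; a rise in nuclei with high DNA signal marks re-replication.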
Hits are given with their value; i = inactive; ? = inconclusive; nt = not tested or not shown; ! = not active in a repeat; [ ] = dose if it differs, or a comment. Compounds with a hit are over-represented: about 8% of the library has one in this group of screens. The call rests on the fitted dose curve; in most records, active means well fitted curve in the direction sought with a large enough effect; inconclusive means small, poorly fitted or top-dose-only effect, or another doubt; inactive means no such curve, though single readings can be large; an effect the other way counts as inactive or inconclusive.

SMILES | HT1080 IDH1KD tx | MCF10A rereplic | KB-V1 MDR tox | KB-3-1 tox | HT1080-NT tox | SW480 rerep
Cc1oc(-c2cccc(Cl)c2)nc1CN1CCCC(C(=O)NC(C)c2ccc3c(c2)OCCO3)C1 (centres undefined) | 16µM | ? | 26µM | ? | ? | ?
Cc1ccc(S(=O)(=O)NNC(=O)NC23CC4CC(CC(C4)C2)C3)cc1 | i | i | 20.6µM | i | i | i
CC1CN(C(=O)N2CCC(C(=O)NC3CCCCCC3)CC2)c2cc(Cl)ccc2O1 (centres undefined) | nt | nt | i | i | nt | nt
c1cc2cc(-c3c(-c4ccc5c(c4)OCO5)noc3-c3ccsc3)ccc2[nH]1 | ? | ? | 21µM! | ? | i | i
CCCCn1c(NC(=O)c2ccco2)c(S(=O)(=O)c2ccc(C)cc2)c2nc3ccccc3nc21 | i | 8.2µM | ? | i | ? | ?
COCCN1C(=O)/C(=C/c2ccc(OCc3ccc(C(=O)O)cc3)c(OC)c2)SC1=Nc1ccccc1 | i | ? | 21µM | i | i | i
CCNC(=O)N1c2ccc(OCC)cc2C(C)=CC1(C)C | i | 14µM | i | i | i | i
Cc1cccc(OCCCCn2c(C3CC(=O)N(c4ccc(C)cc4C)C3)nc3ccccc32)c1 (centres undefined) | nt | nt | ? | i | nt | nt
Cc1ccc(C)c(N2CCN(C(=O)CCc3nc(-c4ccccc4Br)no3)CC2)c1 | i | ? | i | i | i | i
Cc1ccc(-c2cc(C(=O)N/N=C/c3c[nH]c4ccccc34)[nH]n2)cc1 | 2.91µM | ? | 10.3µM | 5.17µM | ? | 3.26µM
Clc1ccc(-c2c[n+](Cc3ccc(Cl)cc3Cl)c3n2CCCCC3)cc1 | 16µM | i | i | ? | 8.2µM | i
C#CCOCCOCCOCCNc1nc(N2CCN(C(=O)CCCCCCCCCCNC(=O)[C@H](CCCCN)n3cc(C[C@@H](C)CC)nn3)CC2)nc(N2CCN(C(=O)CCCCCCCCCCNC(=O)[C@H](CCCN=C(N)N)n3cc(C[C@@H](C)CC)nn3)CC2)n1 | ? | 16µM | i | i | ? | i[9.22 µM]
CC12CCC(C/C1=N\N=C1\NC(=O)/C(=C\c3ccc(Cl)cc3)S1)C2(C)C (centres undefined) | 21µM | 5.2µM | ? | ? | 16µM | ?
Cc1ccc2nc(-c3ccc(NC(=O)CSc4ccccc4)cc3)[nH]c2c1 | 12.6µM | i | i | i | ? | i
COc1ccc(NC(=O)c2oc3ccccc3c2NC(=O)C2CC2)cc1 | i | i | 10µM | i | i | i
C=CCc1c(C)nc(-c2ccccc2)nc1Nc1ccc(O)cc1 | ? | ? | 13µM | 20.6µM | ? | i
Cc1cc(C)c(NC(=O)Cn2c(=O)n(CCC(C)C)c(=O)c3cccnc32)c(C)c1 | nt | nt | i | i | nt | nt
CCOc1ccc(C2C(C(=O)OC)=C(C)NC3=C2C(=O)c2ccccc23)cc1OC (centres undefined) | nt | nt | i | i | nt | nt
Fc1ccccc1-n1c(-c2ccc3ccccc3n2)n[nH]c1=S | i | i | i | i | i | ?
Cc1ccc(CN2CCN(/N=C/c3ccc(C(=O)O)cc3)CC2)c(C)c1 | i | i | i | i | i | i
O=C(NCCCc1ccccc1)c1ccccc1O | ? | 14.6µM | ? | i | i | ?
CN1CCN(S(=O)(=O)c2ccc(N3CCN(S(=O)(=O)/C=C/c4ccccc4)CC3)nc2)CC1 | i | 7.3µM | i | i | i | ?
CCOC(=O)c1sc(-c2ccc(C(F)(F)F)cc2)nc1O | i | 16µM | i | i | i | 16µM
N#Cc1ccc(NCCc2ccccn2)c([N+](=O)[O-])c1 | i | i | 1.84µM | 8.2µM | i | i
CN1CCN(S(=O)(=O)c2ccc(N3CCN(C(c4ccccc4)c4ccccc4)CC3)nc2)CC1 | ? | ? | i | ? | i | i
SMILES | HT1080 IDH1KD tx | MCF10A rereplic | KB-V1 MDR tox | KB-3-1 tox | HT1080-NT tox | SW480 rerep
O=C1C=C(N2CCCCC2)c2ccccc2C1=O | 5.8µM | ? | 10µM | 12µM | 6.5µM | 3.3µM
CC(C)c1nc2ccc(C(=O)NCCCN3CCN(c4ccccc4F)CC3)cc2o1 | nt | nt | i | i | nt | nt
CCN(CC)CCNC(=O)c1ccc(N2CCCCC2)c(NS(=O)(=O)c2ccc(C)cc2)c1 | ? | i | ? | ? | ? | 26µM
CC1(c2nnc(-c3ccccc3)o2)CC(c2ccc([N+](=O)[O-])cc2)=NO1 (centres undefined) | i | i | 21µM | 10µM | i | i
COc1cc(CN2CCCCCC2)cc(OC)c1O | i | i | i | i | i | i
COc1ccc(-c2cc(=O)oc3c(C)c(OCC(=O)N(C)C)ccc23)cc1 | i | i | i | ? | i | i
CN1c2ccccc2C(C)(C)[C@]12C=Cc1cc(O)ccc1O2 | 18µM | ? | i | ? | ? | ?
Nc1ncnc2c1cnn2-c1ccccc1 | i | i | ? | i | i | i
CCOc1cc(C(=O)Nc2ccc3c(c2)n(C)c(=O)c(=O)n3C)cc(OCC)c1OCC | nt | nt | i | i | nt | nt
COc1ccc(-n2c(C)c3c(OC)cccc(=O)c3c2C)cc1 | i | i | 18µM | i | i | i
CCCN1CNc2c(c(=O)[nH]c(=S)n2CCc2ccccc2OC)C1 | i | nt | nt | nt | i | nt
c1ccc2c(c1)OCC(c1csc3ncnc(N4CCCC4)c13)O2 (centres undefined) | i | i | 13µM | ? | i | i
CCC1=NN(C(=O)c2cccc(Br)c2)C(O)(c2ccc(Br)cc2)C1 (centres undefined) | 18µM | ? | ? | ? | ? | i
COc1cccc(N2CCN(C(=O)c3ccc(CS(=O)c4ccccc4Cl)o3)CC2)c1 (centres undefined) | 0.0082µM | i | i | 0.0082µM | ? | 0.52µM
CC1(C)C[C@H](O)[C@]2(CO)CC[C@]3(C)C(=CCC4[C@@]5(C)CC[C@H](O)C(C)(C)C5CC[C@]43C)[C@@H]2C1 (some centres undefined) | i | ? | i | i | i | i
Nc1c(C(=O)Nc2cccc(F)c2)c2ccccn2c1C(=O)c1ccccc1 | nt | nt | i | i | nt | nt
O=C(/C=C/c1cccnc1)Nc1cccc([S+](=O)([O-])Nc2ccccc2F)c1 | nt | nt | i | i | nt | nt
COc1ccc2ccc3c(c2c1)N=CC1(O3)N(C)c2ccccc2C1(C)C (centres undefined) | 6.3µM | ? | ? | i | 7.9µM | i
O=C(CN1CCN(CC(=O)Nc2ccccc2F)CC1)Nc1ccc(Cl)c(C(F)(F)F)c1 | nt | nt | i | i | nt | nt
CCOC(=O)c1cnc(SCC(=O)Nc2ccc(N3CCOCC3)c(Cl)c2)nc1N | i | i | i | i | i | i
Cc1[nH]c2ccccc2c1C1(O)C(=O)N(Cc2ccccc2)c2ccc(Cl)cc21 (centres undefined) | nt | nt | i | i | nt | nt
O=C(NCc1ccco1)C1CCN(C(=O)N2CCOc3ccc(Cl)cc32)CC1 | nt | nt | i | i | nt | nt
CN(C)c1ccc(/C=C2\C=Cc3ccccc32)cc1Cl | nt | nt | ? | i | nt | nt
CCOC(=O)c1ccccc1NC(=O)N(C)CCc1c(C)nn(CC)c1C | nt | nt | i | i | nt | nt
CN1C(=O)CSc2ccc(NC(=O)N3CCc4ccccc43)cc21 | i | ? | 16µM | i | i | i
CC(C)Cn1c(CNC(=O)c2ccccc2)nc2ccccc21 | i | i | ? | i | i | i
CCN(C(=O)c1cn(CC(C)C)c(=O)c2cc(OC)c(OC)cc12)c1cc(OC)ccc1OC | nt | nt | i | i | nt | nt
COc1cc(/C=C(\C#N)c2nc3ccccc3[nH]2)cc(Br)c1OCc1ccccc1 | ? | 18.4µM | i | i | ? | 18.4µM
